Measured values from PubChem BioAssay AID618 (Sanford-Burnham Center for Chemical Genomics, 2007).
The whole screen tested about 87,000 compounds, of which about 540 (0.62%) were called active. The rule behind the calls is not given here. Shown is part of a subset that was picked to be rich in actives. Measured potencies and affinities stand elsewhere.

assay: MT1-MMP gene expression reporter suppression – cell-based, luciferase reporter, luminescence (AID 618); conditions: MT1-MMP promoter luciferase reporter cells;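 note: actives suppress MT1-MMP promoter-driven transcription so potencies describe inhibitors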

Row | Compound | outcome
1 | CCSc1nnc(NC(=O)CSc2nc3c(c(=O)n2C)SC(C)C3)s1 (stereo not drawn) | inactive
2 | CC(=O)Nc1nnc(Cc2ccccc2)s1 | inactive
3 | O=C(CCC(=O)c1cccs1)NC(c1ccccc1)c1ccccc1 | inactive
4 | Cc1cc(Nc2ccccc2N2CCOCC2)n2ncnc2n1 | inactive
5 | CCC(C)NCC(=O)Nc1ccc(-c2nc3cc(NC(=O)CNC(C)CC)ccc3o2)cc1 (stereo not drawn) | inactive
6 | CC(C)(C)C(=O)Nc1ccc(-c2cn3ccsc3n2)cc1 | active
7 | COc1ccc(C)cc1S(=O)(=O)N(C)CC(=O)Nc1ccccc1 | inactive
8 | COc1ccccc1-c1coc2c(CN3CCN(CCO)CC3)c(O)ccc2c1=O | inactive
9 | Cc1ccc2oc(-c3ccc(NC(=O)CC(C)C)cc3)nc2c1 | inactive
10 | CCOC(=O)C1CCCCN1C(=O)CCc1c(C)nc2ncnn2c1C (stereo not drawn) | inactive
11 | O=C(CCCSc1nnc(-c2cccs2)n1CC1CCCO1)c1ccccc1 (stereo not drawn) | inactive
12 | O=C(Nc1ccon1)c1cc2c(s1)CCCCCC2 | inactive
13 | Cn1c(/C=C/c2ccc([N+](=O)[O-])o2)nc2ccccc2c1=O | active
14 | CCOC(=O)c1c(NC(=O)Cc2cccs2)sc2c1CCCC2 | inactive
15 | CCn1c(=O)cc(SCC(=O)N2CCCCC2)c2ccccc21 | inactive
16 | CCOC(=O)c1ccc(N2C(=O)CC(N3CCC(C(N)=O)(N4CCCCC4)CC3)C2=O)cc1 (stereo not drawn) | inactive
17 | COc1ccc(C(=O)Nc2ccccn2)cc1 | inactive
18 | CC(=O)N1CCc2[nH]c3ccccc3c2C1 | inactive
19 | Cc1cc(C)n(CCO)c(=O)n1 | inactive
20 | COc1cccc(C2NC(=O)NC(C)=C2C(=O)OCCSC)c1OC (stereo not drawn) | inactive
21 | CCC(=O)Nc1ccc2c(c1)C(=O)N(C1CCCCC1)C2=O | inactive
22 | O=C(NCCc1ccc(Cl)cc1)c1nnc(Cc2ccc(Cl)cc2)o1 | inactive
23 | CCOC(CNC(=O)c1ccc2nc(N3CCC(C)CC3)sc2c1)OCC | inactive
24 | O=C(CSc1nnc(CNC(=O)c2cccs2)o1)NCCc1ccccc1 | inactive
25 | COC(=O)CNC(=O)[C@@]1(C)C=C[C@@H](Cc2ccccc2)N1C(C)=O | inactive
26 | CN1CCC(NC(=O)c2cccs2)CC1 | inactive

Row | Compound | outcome
27 | O=S(=O)(c1ccc(N2CCC(c3ccc(Cl)cc3)=N2)cc1)N(CCO)CCO | inactive
28 | Cc1cc(NCCCn2ccnc2)n2nc(C)c(-c3ccc(Cl)cc3)c2n1 | inactive
29 | COc1ccc(OC)c(NC(=O)C2CCCNC2=O)c1 (stereo not drawn) | inactive
30 | Cc1cc(Cl)cc(C)c1OCCCCN1CCOCC1 | inactive
31 | COc1ccc2nc(NC(=O)C3COc4ccccc4O3)sc2c1 (stereo not drawn) | inactive
32 | COc1ccc2[nH]c3nc(SC(C)C)nnc3c2c1 | active
33 | COc1ccc(CCN2CCC(Nc3nc4ccccc4n3Cc3ccc(F)cc3)CC2)cc1 | active
34 | COc1cccc(NC(=O)C(=O)N2CCOCC2)c1 | inactive
35 | CCn1c(CCNC(=O)c2cccs2)nnc1SCC(=O)NC1CCCCC1 | inactive
36 | CCOc1ccccc1C1CC(=O)Nc2cc3c(cc21)OCCO3 (stereo not drawn) | inactive
37 | O=C(Nc1nc2c(s1)CCCC2)c1ccc(Br)o1 | inactive
38 | Cc1nc(NC(=O)c2cc3c(s2)CCCCC3)sc1C(=O)N(C)C | inactive
39 | CCCOC(=O)c1ccc(Oc2c(-c3ccc(OC)cc3O)n[nH]c2C)cc1 | inactive
40 | O=C(O)CSC1CC(=O)N(c2ccc(Cl)c(Cl)c2)C1=O (stereo not drawn) | inactive
41 | COC(=O)c1ccccc1NC(=O)NCc1ccco1 | inactive
42 | COc1ccc(C(=O)N2CCN(C(=O)c3cc(OC)c(OC)c(OC)c3)CC2)cc1 | inactive
43 | CC(=Nc1ccccc1)C1=C(O)CSC1=O | inactive
44 | CCCC(=O)Nc1cnc(NC(=O)c2cccc(F)c2)cc1C | inactive
45 | C/C(=C1\SC(N2CCOCC2)=NC1=O)c1ccc(C)cc1 | inactive
46 | COC(=O)CSc1nnc(Cc2ccccc2)n1-c1ccc(C)cc1 | inactive
47 | O=C(CCCOc1ccc(Cl)cc1Cl)N1CCN(c2ccccn2)CC1 | inactive
48 | O=c1cc(CO)oc(CN2CCN(c3ccccc3F)CC2)c1O | inactive
49 | COCCn1c(CNc2ccc(F)cc2)nnc1SCC(=O)Nc1ccc(OC)cc1OC | inactive
50 | COc1ccc(NC(=O)c2nc3nccc(C)n3n2)cn1 | inactive
51 | CCOC(=O)c1[nH]c(C)c(C(=O)Nc2ccccc2F)c1C | inactive
52 | O=C1C(C=Nc2ccccc2O)=C(O)c2ccccc21 | inactive

Row | Compound | outcome
53 | CCOc1ccc(-c2nc(-c3ccccc3)no2)cc1OCC | inactive
54 | Cc1c(C(=O)N2CC(C)OC(C)C2)sc2nc(-c3ccccc3)cn12 (stereo not drawn) | inactive
55 | Nc1c(C(=O)Nc2ccccc2)sc2nc3c(c(-c4ccco4)c12)CCC3 | inactive
56 | O=C(CCCOc1ccc(Cl)cc1)N1CCCCCC1 | inactive
57 | CN(C)CCCN1c2ccccc2Sc2ccccc21 | inactive
58 | Cn1c(C(=O)NCCN2CCCCCC2)cc2c(=O)n(C)c3ccccc3c21 | inactive
59 | COc1ccc(-c2cc3nc(C)cc(C)n3n2)cc1 | inactive
60 | Cc1cc(C)n2nc(S(=O)(=O)NC3CCCCC3)nc2n1 | inactive
61 | FC(F)C(F)(F)C(F)(F)C(F)(F)c1cc(-c2ccccc2)n[nH]1 | inactive
62 | CN(C)c1ccc(N/C=C/C(=O)C(C)(C)C)cc1 | inactive
63 | CCN(CC)CCCNC(=O)c1cc(-c2ccc(Cl)cc2)on1 | inactive
64 | O=C(Nc1ccc(S(=O)(=O)N2CCOCC2)cc1)c1cccs1 | inactive
65 | O=C(CCN1CCN(c2ccccc2)CC1)Nc1ccc(Cl)cc1 | inactive
66 | COC(=O)N1[C@H](C)C=C[C@]1(Cc1ccccc1)C(=O)OC | inactive
67 | O=C(c1cccn2c(=O)c3cc(Br)ccc3nc12)N1CCN(c2ccccn2)CC1 | inactive
68 | CCC1CCCCN1C(=O)CSc1nnc(-c2ccc3c(c2)OCCO3)o1 (stereo not drawn) | inactive
69 | COc1ccc(N2CCN(C(=O)CCNS(=O)(=O)c3cccs3)CC2)cc1 | inactive
70 | Cc1cc2nc(-c3cccc(NC(=O)c4ccc(Br)o4)c3C)oc2cc1C | inactive
71 | Cc1ccc(-c2nc(-c3cccnc3)no2)cc1 | inactive
72 | O=c1[nH]c(Nc2nc3ccccc3o2)nc2c1CCCC2 | inactive
73 | COc1ccc(N/C=C(\C#N)c2ccc(OCCCF)cc2)cc1 | inactive
74 | Cc1ccc2cc(CCNC(=O)C(C)C)c(=O)[nH]c2c1 | inactive
75 | Cc1cc(NC(=O)CSc2nc3c(c(=O)n2CCc2ccccc2)SC(C)C3)no1 (stereo not drawn) | inactive
76 | O=C(Nc1cnccn1)c1cccc(C(F)(F)F)c1 | inactive
77 | Cc1cc(C(=O)NCCN2CCN(c3cccc(Cl)c3)CC2)n(-c2ccccc2)n1 | active
78 | CN(C)CCNC(=O)c1coc(=O)c(Br)c1 | inactive
